According to PubChem BioAssay:
Active and inactive are the calls of the source.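 The calls were made as follows, unless noted: active = fluorescence slope after compound addition differing from the mean of all screened samples at 99.7% confidence, in either direction; inactive = the rest.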

Experiments:
[1] = inhibitors of TNFa-induced NFkB p65 translocation, primary screen, imaging, HUVEC, MLSMR starter and 10KST1 sets (AID 438;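 active = inhibition above 20% together with a positive visual image hit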;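 also: compound added about 3h40 before a 20 min TNFalpha stimulation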;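 as to inhibition: signal is the nuclear over cytoplasmic p65 intensity ratio per well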); settings: HUVEC TNFa-induced p65 nuclear translocation; cell count: measured here: nuclei count (cytotoxicity indicator), at 2.08 µM; inhibition: at 2 µM, stronger effect = higher value, 0% TNFa-plus-vehicle, 100% no-TNFa wells
[2] = inhibitors of mutant huntingtin aggregation, primary screen, imaging, exon1htt(103Q)mCFP cells, high-content imaging (AID 483;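 active = visual image review flags a hit and inhibition of aggregation exceeds 20%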;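 also: compound exposure lasted 3 days before fixation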;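 as to nuclei count: percent of the per-plate median nuclei count of sample wells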); settings: exon1htt(103Q)mCFP cell line, aggregate imaging, at 2 µM; inhibition of aggregation: stronger effect = higher value; nuclei count: measured here: cell count, toxicity
[3] = inhibitors of E-selectin induction by TNFa, primary screen, imaging, HUVEC, immunofluorescence, MLSMR starter and 10KST1 sets (AID 487;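 active = visually confirmed hit in the image check and inhibition above 20%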;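 as to inhibition: signal is fraction of cell area covered by stained E-selectin grains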;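 as to nuclei count: 100% = median nuclei count of all wells on the same plate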); settings: HUVEC TNFalpha-induced E-selectin immunofluorescence imaging, at 2 µM; inhibition: stronger effect = higher value; nuclei count: measured here: cell number, toxicity
[4] = molecular target: Voltage-gated potassium channel subunit beta-2 (Rattus norvegicus) (UniProt P62483); assay: KvBeta enzyme negative modulators, primary screen, biochemical, NADPH fluorescence (AID 622;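 active = fluorescence slope higher than the sample average by over 3 SD, cut at about -0.22 in these data, passing the limit was not always enough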;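 also: slope of raw intensity against log time taken from 70 to 1610 s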); settings: recombinant KvBeta, 4-cyanobenzaldehyde reduction, at 10 µM, stronger effect = higher value
Voltage-gated potassium channel subunit beta-2 (Rattus norvegicus), sequence (P62483 whole entry, looked up): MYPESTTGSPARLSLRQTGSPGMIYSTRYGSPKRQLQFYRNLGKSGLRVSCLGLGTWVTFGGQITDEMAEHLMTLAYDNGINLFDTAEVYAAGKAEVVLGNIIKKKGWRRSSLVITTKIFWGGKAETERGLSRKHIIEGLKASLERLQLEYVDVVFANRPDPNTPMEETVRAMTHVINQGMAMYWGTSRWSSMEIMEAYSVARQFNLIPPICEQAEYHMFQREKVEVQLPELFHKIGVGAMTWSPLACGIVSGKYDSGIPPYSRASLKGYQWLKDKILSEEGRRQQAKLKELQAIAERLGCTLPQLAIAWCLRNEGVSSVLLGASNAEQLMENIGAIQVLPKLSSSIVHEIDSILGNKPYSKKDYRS

[5] = molecular target: Voltage-gated potassium channel subunit beta-2 (Rattus norvegicus) (UniProt P62483); assay: KvBeta positive modulators, primary screen, biochemical, NADPH fluorescence (AID 623;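 active = NADPH fluorescence slope more negative than the mean of all samples by about 3 SD, 99.7% confidence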;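 also: fluorescence intensity change per second fitted from 20 to 320 s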); settings: Recombinant KvBeta, NADPH fluorescence decrease slope, 10 min; at 10 µM; stronger effect = lower value
[6] = molecular target: Alpha-2C adrenergic receptor (Homo sapiens) (UniProt P18825); assay: modulators of alpha2C/GIRK thallium flux, primary screen, cell-based, HEK293 alpha2C/GIRK1/2 (AID 624); settings: thallium flux BTC fluorescence, at 10 µM, actives lie on both sides;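 also: slope of fluorescence ratio to pre-addition baseline per second over 15 to 24 s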
Alpha-2C adrenergic receptor (Homo sapiens), sequence (P18825 whole entry, looked up): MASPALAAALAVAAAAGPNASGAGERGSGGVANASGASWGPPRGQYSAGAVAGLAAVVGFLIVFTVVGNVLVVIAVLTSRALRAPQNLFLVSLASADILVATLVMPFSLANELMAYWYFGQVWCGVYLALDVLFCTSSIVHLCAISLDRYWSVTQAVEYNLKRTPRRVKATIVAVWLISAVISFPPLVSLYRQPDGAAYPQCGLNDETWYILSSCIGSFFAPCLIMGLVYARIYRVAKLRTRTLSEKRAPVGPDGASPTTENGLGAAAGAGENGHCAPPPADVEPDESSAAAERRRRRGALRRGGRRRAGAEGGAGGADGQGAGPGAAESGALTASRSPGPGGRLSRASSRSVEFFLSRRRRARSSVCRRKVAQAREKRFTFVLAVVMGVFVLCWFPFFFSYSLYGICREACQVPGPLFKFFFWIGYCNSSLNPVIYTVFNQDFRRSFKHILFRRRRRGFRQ

[7] = inhibitors of Sendai virus-induced IRF3 signaling, primary screen, TLR/RLR signaling modifier project, cell-based, Sendai virus stimulus, luciferase, 10K MLSCN set (AID 602276;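 active = inhibition at or above 50% at 10 µM; inactive = inhibition below 50%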;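 also: firefly luciferase from ISG56 promoter only with Renilla not read in this screen; 0% = Sendai virus plus DMSO and 100% = medium plus DMSO without virus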); settings: HEK293 RL24 IRF3 luciferase reporter, at 10 µM, stronger effect = higher value
[8] = inhibitors of poly I:C-induced TLR3 signaling, primary screen, cell-based, poly I:C stimulus, luciferase, 10K MLSCN set (AID 602277;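 active = inhibition of the reporter signal at or above 50%; inactive = inhibition below 50%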); settings: HEK293-TLR3 RL24 IRF3 luciferase reporter, at 10 µM, stronger effect = higher value

| Compound | cell count [1] | inhibition [1] | inhibition of aggregation [2] | nuclei count [2] | inhibition [3] | nuclei count [3] | fluorescence slope [4] | NADPH fluorescence slope [5] | slope [6] | inhibition [7] | inhibition [8] |
| --- | --- | --- | --- | --- | --- | --- | --- | --- | --- | --- | --- |
| Cc1cnc(C(=O)OCC(=O)Nc2ccc(Oc3ccccc3)cc2)cn1 | 566 | -16.3% (inactive) | -29.2% (inactive) | 107% | -1.5% (inactive) | 122% | -0.367 (inactive) | -8.3e-06 (inactive) | 0.00457 (inactive) | -29.5% (inactive) | -39.7% (inactive) |
| c1cc2c(cc1Cn1cnnn1)OCO2 | 599 | 2.1% (inactive) | -6.5% (inactive) | 107% | 26.6% (inactive) | 87.2% | -0.492 (inactive) | -6.9e-05 (inactive) | 0.00714 (inactive) | 13.3% (inactive) | 22.4% (inactive) |
| Cc1[nH]c2ccccc2c(=O)c1CN1CCCCC1 | 400 | 2.1% (inactive) | -1.5% (inactive) | 111% | -47.3% (inactive) | 119% | -0.453 (inactive) | -5.7e-05 (inactive) | 0.00287 (inactive) | 6.83% (inactive) | 36.8% (inactive) |
| Cc1ccc2cccc(SCC(=O)N3CCOCC3)c2n1 | 286 | -6.7% (inactive) | 28% (inactive) | 72.7% | -45.8% (inactive) | 105% | -0.327 (inactive) | 7.7e-06 (inactive) | 0.00384 (inactive) | 6.65% (inactive) | 31.6% (inactive) |
| COc1ccccc1NC(=O)C(C)NS(=O)(=O)c1ccc(F)cc1 (centres undefined) | 331 | 2.8% (inactive) | -6.8% (inactive) | 108% | -22.4% (inactive) | 100% | -0.476 (inactive) | -3.4e-05 (inactive) | 0.00634 (inactive) | 3.7% (inactive) | 46.5% (inactive) |
| CN(c1ccccc1C(=O)N1CCN(c2cccc(Cl)c2)CC1)S(C)(=O)=O | 313 | -1.9% (inactive) | 3.7% (inactive) | 101% | 18.2% (inactive) | 120% | -0.432 (inactive) | -2.5e-05 (inactive) | 0.0047 (inactive) | 6.88% (inactive) | 8.69% (inactive) |
| Cc1csc(NC(=O)c2cccs2)n1 | 464 | 1% (inactive) | 30.4% (inactive) | 83.3% | -47.5% (inactive) | 99.5% | -0.506 (inactive) | -4.8e-05 (inactive) | 0.00677 (inactive) | -38.4% (inactive) | -103% (inactive) |
| c1ccc(OCc2nc3ccccc3[nH]2)cc1 | 443 | -6.5% (inactive) | 9.8% (inactive) | 75.8% | -77.6% (inactive) | 132% | -0.392 (inactive) | -5.8e-05 (inactive) | 0.00568 (inactive) | -47.4% (inactive) | -118% (inactive) |
| O=C(NCC1CCCO1)C1c2ccccc2C(=O)N1C1CCCCCC1 (centres undefined) | 445 | -9.2% (inactive) | -4.3% (inactive) | 101% | -38.3% (inactive) | 109% | -0.621 (inactive) | 2.7e-06 (inactive) | 0.00613 (inactive) | 11.3% (inactive) | 15.1% (inactive) |
| CCOC(=O)C1CCN(C(=O)COc2ccc(S(=O)(=O)NC(C)C)cc2Cl)CC1 | 718 | 1.5% (inactive) | 9% (inactive) | 109% | -3.9% (inactive) | 97.5% | -0.46 (inactive) | -1.1e-05 (inactive) | 0.00357 (inactive) | 12% (inactive) | 9.55% (inactive) |
| CC(=O)SCCC(=O)Nc1ccccc1 | 646 | -1.4% (inactive) | -12.1% (inactive) | 122% | -61.7% (inactive) | 108% | -0.498 (inactive) | 3.1e-06 (inactive) | 0.00709 (inactive) | 20.3% (inactive) | 28.9% (inactive) |
| CSc1nc2ccc(Nc3nc(N4CCOCC4)nc(N4CCOCC4)n3)cc2s1 | 391 | 4.9% (inactive) | 6.4% (inactive) | 106% | 17.6% (inactive) | 110% | -0.354 (inactive) | -2.2e-05 (inactive) | 0.00663 (inactive) | -24.9% (inactive) | -49.5% (inactive) |
| CCN(CC)S(=O)(=O)c1ccc2[nH]cc(C(=O)NCCC3=CCCCC3)c(=O)c2c1 | 344 | 8.4% (inactive) | -4.1% (inactive) | 71.6% | 96.3% (active) | 91% | -0.498 (inactive) | -4.6e-05 (inactive) | 0.00467 (inactive) | 12% (inactive) | 6.76% (inactive) |
| O=C1CC(N2CCOCC2)C(=O)N1c1ccccc1Cl (centres undefined) | 386 | -0.6% (inactive) | 13.9% (inactive) | 96.9% | -25.3% (inactive) | 128% | -0.338 (inactive) | 1.7e-05 (inactive) | 0.00688 (inactive) | 9.93% (inactive) | 18% (inactive) |
